# Reference: publication PMC11062913
# Columns and labels:
# [1] = biological target: DNA-directed RNA polymerase II subunit RPB7 (UniProt P62487); experiment: cross-link between two proteins; cross-linking mass spectrometry
# Histone H2A type 1 [2] = biological target: Histone H2A type 1 (UniProt P06897); experiment: as above
# Histone H2B 1.1 = Histone H2B 1.1 (UniProt P02281); experiment: as above
# Histone H3.2 [3] = biological target: Histone H3.2 (UniProt P84233); experiment: as above
# [4] = biological target: Transcription elongation factor SPT4 (UniProt P63272); experiment: cross-link between two proteins; cross-linking mass spectrometry; two-hybrid or complementation screen
# Histone H3.2 [5] = biological target: Histone H3.2 (UniProt P84233); experiment: cross-linking mass spectrometry
# Histone H4 = Histone H4 (UniProt P62799); experiment: cross-linking mass spectrometry
# [6] = biological target: Transcription elongation factor A protein 1 (UniProt P23193); experiment: cross-link between two proteins; cross-linking mass spectrometry
# Histone H2A type 1 [7] = biological target: Histone H2A type 1 (UniProt P06897); experiment: cross-linking mass spectrometry
substance,measurement,setting,value
"Transcription elongation factor SPT5, O00267",listed as a hit,[1],yes
same,listed as a hit,Histone H2A type 1 [2],yes
same,listed as a hit,Histone H2B 1.1,yes
same,listed as a hit,Histone H3.2 [3],yes
same,listed as a hit,[4],yes
"Histone H2A type 1, P06897",listed as a hit,Histone H3.2 [5],yes
same,listed as a hit,Histone H4,yes
same,listed as a hit,[6],yes
"Transcription elongation factor A protein 1, P23193",listed as a hit,Histone H3.2 [3],yes
"Histone H4, P62799",listed as a hit,Histone H3.2 [3],yes
"DNA-directed RNA polymerase II subunit RPB7, P62487",listed as a hit,Histone H3.2 [3],yes
"Histone H2B 1.1, P02281",listed as a hit,Histone H2A type 1 [7],yes
same,listed as a hit,Histone H3.2 [5],yes
same,listed as a hit,Histone H4,yes
